According to PubChem BioAssay (Tox21):
Inconclusive results are not listed. Active and inactive are the calls of the source. Unless noted, calls follow the shape of the dose curve; as a rule, active = well fitted curve in the direction sought with a large enough effect in the repeat runs; inconclusive = weak or mixed curves; inactive = no such curve, though single readings can be large; an effect the other way counts as inactive or inconclusive.

Legend:
[1] = qHTS assay for small molecules that induce genotoxicity in human embryonic kidney cells expressing luciferase-tagged ATAD5 (AID 651632); also: nearly all actives have a fitted effect of over 15% in size
Outline: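 Cells were seeded at 2,000 per well, dosed with compound, and incubated 16 hr at 37C in 5% CO2. Luciferase activity was then quantified after a 30 min room-temperature incubation with Amplite.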

[2] = qHTS assay for small molecule agonists of the p53 signaling pathway - cell viability (AID 651633; calls by dose curve; also: series mostly up to about 83 µM; nearly all actives have a fitted effect of over 30% in size)
Outline: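 p53RE-bla cells, seeded at 4,000 per well and rested 5 h at 37 C/5% CO2, received compounds in DMSO for 16 h at 37 C. CellTiter-Glo was then added, and luminescence was read after 30 min at room temperature to gauge cytotoxicity.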

[3] = qHTS assay for small molecules that induce genotoxicity in human embryonic kidney cells expressing luciferase-tagged ATAD5 - cell viability (AID 651634; calls by dose curve; also: nearly all actives have a fitted effect of over 25% in size; also: potency is read from the fitted curve at half-maximal effect)
Outline: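 Cells (HEK293T, luciferase-tagged ATAD5) are seeded at 2,000 per well, dosed with compound or DMSO vehicle, and incubated 15.5 hr at 37C and 5% CO2. CellTiter-Fluor is added for 30 min before fluorescence is measured.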

[4] = qHTS assay for small molecule disruptors of the mitochondrial membrane potential - cell viability (AID 720634; calls by dose curve;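 also: human HepG2 liver cancer cells; series mostly up to about 83 µM; nearly all actives have a fitted effect of over 20% in size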)
Outline: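 Cytotoxicity was measured by ATP quantitation in HepG2 wells that had first been treated with compound for 1 hr and stained with m-MPI dye; CellTiter-Glo incubation was 30 min at room temperature.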

[5] = qHTS assay to test for compound auto fluorescence at 590 nm (red) in HepG2 cells (AID 720674)
Outline: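 Intrinsic compound fluorescence in the red window (Ex/Em 540/590 nm) is measured in attached HepG2 cells exposed for 1 hr, DMSO vehicle as baseline, benchmarked to Rose Bengal sodium.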

[6] = qHTS assay to test for compound auto fluorescence at 535 nm (green) in HepG2 cells (AID 720675)
[7] = qHTS assay to test for compound auto fluorescence at 460 nm (blue) in HEK293 cells (AID 720678)
Outline: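 Blue-channel (Ex/Em 405/460 nm) intensity measured in HEK293 cultures after overnight compound exposure at 37C; signal expressed relative to triamterene. Cells plated 2,000 per well in 10% dialyzed FBS medium and allowed 4-5 hr to attach.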

[8] = qHTS assay to test for compound auto fluorescence at 590 nm (red) in HEK293 cells (AID 720679)
Outline: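 Red-channel autofluorescence (Ex/Em 540/590 nm; Rose Bengal sodium reference) was measured after overnight 37C, 5% CO2 exposure of attached HEK293 cells, 2,000 per well in medium with 10% dialyzed FBS.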

[9] = qHTS assay for small molecule disruptors of the mitochondrial membrane potential (AID 720635); also: potency is read from the fitted curve at half-maximal effect
Outline: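 HepG2 cells (2,000/well) attached overnight at 37C, then took compound for 1 hr at 37C, 5% CO2. Mito-MPS dye was added for 30 min; fluorescence was read at 490/535 nm (monomers) and 540/590 nm (aggregates).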

[10] = qHTS assay for small molecule agonists of the p53 signaling pathway (AID 651631; calls by dose curve; also: nearly all actives have a fitted effect of over 15% in size)
Outline: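 Readout was fluorescence from the LiveBLAzer FRET substrate, applied for 2 h at room temperature after 16 h compound exposure at 37 °C. Cells were the p53RE-bla HCT-116 line, with beta-lactamase driven by p53 response elements.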
% is scaled to controls: 0 for no effect and ±100 for the full control effect.

O=S(=O)(O)SSS(=O)(=O)O
inactive: outcome [1] | outcome [2] | Potency [3] | outcome [4] | outcome [5] | outcome [6] | outcome [7] | outcome [8]

COc1cccc2sc(N)nc12
inactive: outcome [1] | outcome [2] | Potency [3] | outcome [5] | outcome [6] | outcome [7] | outcome [8]
active: Potency [9] 43.5 µM

CCC(C)N (centres undefined)
inactive: outcome [1] | outcome [2] | Potency [3] | outcome [4] | Potency [9] | outcome [5] | outcome [7] | outcome [8]

CCc1nccnc1C
inactive: outcome [1] | outcome [2] | Potency [3] | outcome [4] | outcome [5] | outcome [7] | outcome [8]

C=CCOc1c(Br)cc(C(C)(C)c2cc(Br)c(OCC=C)c(Br)c2)cc1Br
inactive: outcome [1] | outcome [2] | Potency [3] | outcome [4] | Potency [9] | outcome [5] | outcome [6] | outcome [7] | outcome [8]

Cc1nc2ccccc2c(=O)o1
inactive: outcome [1] | outcome [2] | Potency [3] | outcome [4] | outcome [5] | outcome [6] | outcome [7] | outcome [8]

CC(=O)c1ccc(OCC(=O)N2CCCCC2)cc1
inactive: outcome [1] | outcome [2] | Potency [3] | outcome [4] | Potency [9] | outcome [5] | outcome [6] | outcome [7] | outcome [8]

COC(/C=C(\C)CCC=C(C)C)OC
inactive: outcome [1] | outcome [2] | Potency [3] | outcome [4] | Potency [9] | outcome [5] | outcome [7] | outcome [8]

C=CCOCC(O)CCl (centres undefined)
inactive: outcome [1] | outcome [2] | Potency [3] | outcome [4] | outcome [5] | outcome [6] | outcome [7] | outcome [8]

C=C(C)[C@@H]1CC[C@@H](C)C[C@@H]1O
inactive: outcome [10] | Potency [3] | outcome [4] | outcome [5] | outcome [6] | outcome [8]

CC(C)CCCCCCOC(=O)C1CCCCC1C(=O)OCCCCCCC(C)C (centres undefined)
inactive: outcome [1] | outcome [2] | Potency [3] | outcome [4] | outcome [6] | outcome [7] | outcome [8]

N#CCCOCCOCCC#N
inactive: outcome [1] | outcome [2] | Potency [3] | outcome [4] | outcome [5] | outcome [7] | outcome [8]

Cc1cccc(Nc2ccncc2S(=O)(=O)NC(=O)NC(C)C)c1
inactive: outcome [1] | outcome [2] | Potency [3] | outcome [4] | Potency [9] | fluorescence, relative to Rose Bengal [5] -0.554% [at 18.6 µM] | fluorescence, % of fluorescein control [6] 0.0113% [at 18.6 µM] | fluorescence, % of triamterene [7] 0.173% [at 18.6 µM] | fluorescence, % of fluorescent control [8] 0.875% [at 18.6 µM]

CN(C1CCCCC1)S(=O)(=O)c1ccccc1N
inactive: outcome [1] | Potency [3] | outcome [5] | outcome [7] | outcome [8]

C[C@@H]1C[C@H]2[C@@H]3C[C@H](F)C4=CC(=O)C=C[C@]4(C)[C@@]3(F)[C@@H](O)C[C@]2(C)[C@@]1(O)C(=O)CO
inactive: outcome [2] | Potency [3] | outcome [4] | fluorescence, relative to Rose Bengal [5] -0.458% [at 18.6 µM] | fluorescence, % of fluorescein control [6] 0.0352% [at 18.6 µM] | fluorescence, % of fluorescent control [8] -0.084% [at 18.6 µM]

CC(C)COC(=O)CCCCC(=O)OCC(C)C
inactive: outcome [1] | Potency [3] | outcome [4] | outcome [5] | outcome [6] | outcome [7] | outcome [8]

O=C1NC2NC(=O)NC2N1 (centres undefined)
inactive: outcome [1] | Potency [3] | Potency [9] | outcome [5] | outcome [7] | outcome [8]

COc1cc2c(Nc3ccc(Br)cc3F)ncnc2cc1OCC1CCN(C)CC1
active: Potency [3] 13.3 µM
inactive: outcome [1] | outcome [4] | outcome [5] | outcome [6] | outcome [7] | outcome [8]

CCC1Nc2cc(Cl)c(S(N)(=O)=O)cc2S(=O)(=O)N1 (centres undefined)
inactive: outcome [1] | Potency [3] | outcome [4] | outcome [5] | outcome [6] | outcome [7] | outcome [8]

C=CCOc1c(Br)cc(Br)cc1Br
inactive: outcome [1] | Potency [3] | outcome [6] | outcome [7] | outcome [8]

O=S(=O)(O)CCO
inactive: outcome [1] | outcome [2] | Potency [3] | outcome [5] | outcome [6] | outcome [7] | outcome [8]

CCCCCCCCCCCCC1CO1 (centres undefined)
inactive: outcome [2] | outcome [4] | Potency [9] | outcome [5] | outcome [6] | outcome [8]

Nc1ccc(/C=C/c2ccc(N)cc2S(=O)(=O)O)c(S(=O)(=O)O)c1
inactive: outcome [2] | outcome [4] | Potency [9] | outcome [6] | outcome [7] | outcome [8]
